# BCLXL inh – inhibitors of human Bcl-xL, primary screen, biochemical, fluorescence polarization, HTS; 320,000 compounds, 0.7% hits; GST-Bcl-xL / FITC-Bim BH3 peptide fluorescence polarization; inhibition, % at 10.9 µM; AID 2129, 2009;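 active = inhibition above the mean of all tested compounds plus 3 SD, cutoff set per campaign, cut at about 30% in these data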;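 note: 0% = DMSO wells and 100% = unlabeled Bim-BH3 peptide competitor; inhibitors lower millipolarization by displacing the labeled peptide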
# Target sequence (Q07817 whole entry, looked up): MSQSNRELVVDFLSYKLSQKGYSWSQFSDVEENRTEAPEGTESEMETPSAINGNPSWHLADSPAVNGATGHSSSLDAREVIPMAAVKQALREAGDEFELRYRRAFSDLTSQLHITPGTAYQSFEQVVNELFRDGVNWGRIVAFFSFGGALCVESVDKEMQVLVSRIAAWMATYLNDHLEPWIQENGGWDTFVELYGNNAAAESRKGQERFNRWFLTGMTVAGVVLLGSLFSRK
# GLD-1 RNA inh – GLD-1/TGE RNA complex disruptors, primary screen, biochemical, fluorescence polarization; 320,000 compounds, 0.44% hits; Female germline-specific tumor suppressor gld-1 (Caenorhabditis elegans), Q17339; purified GLD-1 + fluorescein TGE RNA; inhibition, % at 5.96 µM;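 active = percent inhibition above a per-plate cutoff, the plate mean of test compounds plus 3 SD, cut at about 30% in these data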;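 note: 0% = DMSO wells with GLD-1 and probe and 100% = wells lacking GLD-1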
# EBV gp42 block – Epstein-Barr virus gp42 inhibitors, primary screen, biochemical, uHTS, fluorescence polarization. Glycoprotein 42 (Epstein-Barr virus (strain AG876)), Q1HVG2. Fluorescence polarization binding assay, mP read-out. inhibition, % (tested at 21.74 µM). 220,000 compounds, 0.42% hits. AID 1085, 2008; in the data active = inhibition above about 50%
# Target sequence (Q1HVG2 whole entry, looked up): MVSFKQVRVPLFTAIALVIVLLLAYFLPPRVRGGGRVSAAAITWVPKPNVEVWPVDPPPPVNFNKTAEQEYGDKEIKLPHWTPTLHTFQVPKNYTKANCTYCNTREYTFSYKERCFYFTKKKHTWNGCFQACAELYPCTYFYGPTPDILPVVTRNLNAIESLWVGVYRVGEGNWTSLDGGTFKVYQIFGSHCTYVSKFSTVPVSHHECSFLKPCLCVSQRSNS
# E coli Lon inh – inhibitors of E. coli Lon protease, primary screen, biochemical, fluorescence polarization; P0A9M0; purified E. coli Lon protease; inhibition, % at 7.94 µM; 360,000 compounds, 0.42% hits; AID 602123, 2011; in the data active = inhibition above about 13%, passing the limit was not always enough;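 note: 0% = enzyme with probe and DMSO and 100% = no enzyme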
# MEX-5 binding – MEX-5 zinc finger RNA-binding disruptors – biochemical, C. elegans, fluorescence polarization, MLPCN library, primary screen; AID 1832, 2009; activity score (negative = inhibition of binding), % at 10 µM; MEX-5/FITC-TCR2 RNA binding; stronger effect = lower value; Zinc finger protein mex-5 (Caenorhabditis elegans), Q9XUB2; 300,000 compounds, 0.38% hits;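 active = inhibition past about -25% in most replicates, and total fluorescence under double the plate's negative control median, limit read from the data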;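 note: 0% = DMSO and -100% = 5 µM competing unlabeled TCR2 RNA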
# * hit, by the source's call; u = inconclusive; x = no result given. Hits are enriched below; roughly 1.3% of the tested compounds scored in any of these assays.
SMILES,BCLXL inh,GLD-1 RNA inh,EBV gp42 block,E coli Lon inh,MEX-5 binding
CC(=O)Nc1ccc(S(=O)(=O)NNC(=O)C(=O)NNc2ccccn2)cc1,1.8,7.9,-7.5,7.1,-45.3*
CC(C)c1ccc(/C=C/C(=O)n2nnc3ccccc32)cc1,1.5,-3.0,85.1*,8.3,1.2
CC[C@H](C)/C=C(C)/C=C/C1=CC2=CC(=O)[C@]3(C)OC(=O)[C@@H](C(C)=O)[C@@H]3C2=CO1,37.8*,34.0*,17.3,-29.9,-18.7
CSCCC(NC(=O)c1ccc(Cl)cc1Cl)C(=O)NNC(=O)c1ccncc1 (stereo unspecified),2.5,-1.1,x,0.1,x
Oc1ccc(-c2cn3c(n2)SCC3)cc1O,27.8,5.5,-22.5,3.6,-39.8*
COC(=O)/C=C1\C(=O)N(c2nc3ccccc3s2)C(=S)N1c1ccc(F)cc1,-3.8,2.2,-25.4,-2.3,-29.8*
Cc1noc(/C=C/N(C)C)c1S(=O)(=O)N1CCC(C(=O)O)CC1,9.9,10.7,-9.5,-0.7,-30.4*
Oc1ccc(/C=N/NC(=S)Nc2cccnc2)cc1O,13.8,-1.2,4.2,6.8,-45.5*
CCCN1C2CCCC1CC(NC(=S)Nc1cc(C)cc(C)c1)C2 (stereo unspecified),3.3,9.2,5.2,-6.9,0.5
CCOC(=O)C1=CC[C@@H](c2cc(OC)c(OC)c(OC)c2)N(S(=O)(=O)c2ccc(C)cc2)[C@H]1C(=O)OCC,x,-1.3,x,9.1,x
C[C@@H]1CN([C@H](C)CO)C(=O)CCCn2nncc2CO[C@@H]1CN(C)C(=O)Nc1cccc2ccccc12,x,x,x,-0.2,x
CCN(CC)CCn1c(=O)n(-c2ccc(Cl)cc2)c(=O)c2c3c(sc21)CN(C)CC3,35.4*,-40.6,6.2,-25.3,-13.8
COc1ccc(OC)c2c1C(=O)C(Cl)=C(Cl)C2=O,39.0*,17.6,-38.6,7.3,-1.9
CCOC(=O)/C(C#N)=C\c1ccc(N2CCN(C/C=C/c3ccccc3)CC2)cc1,-29.8,-24.7,130.7*,-97.4,u
O=C(NC1CCN(Cc2ccccc2)CC1)c1cc(S(=O)(=O)N2CCOCC2)ccc1Cl,x,x,x,2.2,x
O=C(O)c1cccc(NC(=S)NC(NC(=O)c2cccc([N+](=O)[O-])c2)C(Cl)(Cl)Cl)c1 (stereo unspecified),11.5,4.0,0.8,-2.1,2.0
CSc1nc(N(CCO)CCO)c2sc3nc(-c4ccco4)c4c(c3c2n1)CCC4,x,x,56.4*,-8.8,1.1
O=C(NC(=S)Nc1cccc(S(=O)(=O)NC2=NCCC2)c1)c1cc(-c2ccco2)nc2ccccc12,44.2*,20.9,8.6,3.9,1.4
O=C(Nc1c(-c2ccc3c(c2)OCO3)[nH][nH]c1=O)c1cccc(C(F)(F)F)c1,x,x,x,6.0,x
CN(CC(=O)Nc1ccccc1Cl)C(=O)CCc1nc2ccccc2c(=O)[nH]1,30.7*,24.9,x,-13.9,-11.5
Cc1cccc2c3nc4ccccc4nc3n(C)c12,49.1*,13.6,x,-3.8,1.8
CC(C)(CO)CNC(=O)CCc1nnc(-c2ccc(-c3ccccc3)cc2)o1,-0.7,3.7,x,-0.5,2.0
Cc1ccccc1NC(=O)CN1C(=O)N/C(=C\c2ccccc2OCc2ccc(C(=O)O)cc2)C1=O,1.9,2.4,x,11.0,-0.6
O=C(NCCCN1CCOCC1)C(Sc1ccccc1)c1ccccc1 (stereo unspecified),-6.6,14.4,-14.7,4.7,2.1
CCN(CC)C(=O)CSc1ncnc2c(-c3cccs3)nsc12,35.0*,16.5,-15.2,-16.0,x
O=C(CCc1ccccc1)NNC(=O)Nc1ccc(F)c(Cl)c1,3.4,-7.6,x,-2.8,4.9
COC(=O)Cn1c2nc3ccccc3nc2c2cccc(C)c21,x,x,x,3.2,1.6
O=C(/C(=C(\[O-])c1ccccc1)[n+]1ccc2ccccc2c1)c1ccc(Cl)cc1,8.6,3.6,66.6*,-20.7,-9.7
CCOC(=O)CSc1nc(N)c(C#N)c(-c2ccc(OCC)cc2)c1C#N,-2.6,-3.3,-24.5,-11.4,-2.6
Cn1c(O)c(C2=c3ccccc3=NC2=O)[nH]c1=S,11.6,2.8,-18.8,6.2,-0.9

# From PubChem BioAssay
